According to ChEMBL document CHEMBL3433997, “St. Jude Leishmania screening dataset” (2016):

The compounds below were run against Solute carrier family 2, facilitated glucose transporter member 1 (Homo sapiens) (UniProt P11166) (assay: ST_JUDE_LEISH: Cytotoxicity at 2uM final concentration against transgenic Leishmania Mexicana promastigotes LmGLUT1 that are glucose transport deficient and complemented with the human glucose transporter GLUT1. Activity is measured by DNA content using SYBR green in vitro).
Chain of Solute carrier family 2, facilitated glucose transporter member 1 (Homo sapiens) (P11166 whole entry): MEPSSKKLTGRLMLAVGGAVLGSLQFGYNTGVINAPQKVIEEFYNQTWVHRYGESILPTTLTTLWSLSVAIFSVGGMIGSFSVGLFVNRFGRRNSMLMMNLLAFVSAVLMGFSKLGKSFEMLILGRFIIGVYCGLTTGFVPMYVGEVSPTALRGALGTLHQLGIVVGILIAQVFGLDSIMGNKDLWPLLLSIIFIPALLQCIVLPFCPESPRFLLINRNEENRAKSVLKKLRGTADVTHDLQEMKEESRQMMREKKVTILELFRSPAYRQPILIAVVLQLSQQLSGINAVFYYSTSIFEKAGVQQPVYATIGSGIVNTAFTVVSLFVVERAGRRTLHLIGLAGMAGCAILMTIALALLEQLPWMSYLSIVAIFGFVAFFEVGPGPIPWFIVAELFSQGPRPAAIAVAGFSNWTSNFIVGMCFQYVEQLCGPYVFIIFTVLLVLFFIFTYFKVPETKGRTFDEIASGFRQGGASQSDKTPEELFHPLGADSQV
Type: functional

Structure (SMILES)	inhibition
C[C@H]1CN(Cc2cccc(-c3cc(CNC(=O)c4cccc(C(=O)c5ccc(Cl)c(Cl)c5)c4)ccc3F)c2)CCN1	1.24%
CN(C)CCNc1ncnc2c1[nH]c1ccc(Br)cc12	1.62%
Cc1ccccc1C(=O)NC(NC(=S)Nc1ccc([N+](=O)[O-])cc1)C(Cl)(Cl)Cl (stereo not given)	0.54%
CC(=O)Nc1cccc(C(=O)Nc2cccc(-c3ccc(-c4nc5cccc(C)c5[nH]4)s3)c2)c1	3.54%
CC(C)NCc1ccc(-c2cccc(-c3nc4cc(C(F)(F)F)ccc4[nH]3)c2)cc1	3.55%
Clc1ccc(-c2csc3ncnc(Cl)c23)cc1	4.6%
CCn1c(-c2nonc2N)nc2c(-c3cccc(NC(=O)Nc4ccc5c(c4)CCC5)c3)ncc(OCCCN)c21	2.61%
CCC[C@@H]([C@@H](CC1CCCCC1)C(=O)N[C@H](C(=O)Nc1nccs1)[C@@H](C)OCc1ccccc1)N(O)C=O	6.17%
COc1ccc(OC)c(Cc2cnc3nc(N)[nH]c(=O)c3c2C)c1	3.38%
Nc1ccc2nc(C=Cc3ccc(Cl)cc3)[nH]c2c1	3.56%
C(=Cc1nc2ccccc2s1)c1ccc2c(c1)OCCO2	0.08%
CCN(CCCN1CCCCC1)c1cc(C)nc(Nc2cc(Br)ccc2C)n1	-1.93%
O=C(NCCc1ccccc1F)c1ccc(N2CCN(c3ccncc3)CC2)cn1	10.3%
CS(=O)(=O)CCNCc1cccc(-c2cc3c(Nc4ccc5c(cnn5Cc5ccccc5)c4)ncnc3s2)c1	2.62%
COc1ccccc1CCNc1nc(C)cc(N[C@@H](Cc2ccccc2)C(=O)NCCCOC(C)C)n1	3.06%
Fc1ccc(OC2CN(c3nccc(NCc4ccccc4Cl)n3)C2)cc1	3.81%
CCCNC[C@@H](O)[C@H](Cc1ccccc1)NC(=O)c1cc2c3c(c1)c(CC)cn3CCS(=O)(=O)N2C	-2.56%
COc1ccc(CN(C)CCCc2ccc(NC(=O)Cc3ccc4nc(-c5ccccc5)ccc4c3)cc2)cc1OC	19.3%
Nc1nonc1-c1nc2c(-c3cccc(Cl)c3)nccc2n1CCCNC(=O)Cc1ccc(Cl)cc1	0.7%
O=C(Nc1cccc(-c2cccc(-c3nc4ccccc4[nH]3)c2)c1)c1ccncc1	4.03%

Structure (SMILES)	inhibition
O=S(=O)(c1cc2ccccc2s1)N(CCC(O)(C(F)(F)F)C(F)(F)F)Cc1cccc(O)c1	-0.29%
COc1ccc(-c2cccc(NC(=O)c3cccc(C#N)c3)c2)cc1CN(C)CCO	3.7%
Cc1cc(N2CCOCC2)nc2ccc(NC(=O)c3cccc([N+](=O)[O-])c3)cc12	5.27%
CCOc1cc2ncnc(Nc3ccc(OCc4ccccc4OC)c(OC)c3)c2cc1OCC	5.01%
Cc1ccc2[nH]c(-c3ccccc3Nc3ccnc4cc(-c5nccs5)ccc34)nc2c1	1.04%
O=S(=O)(c1cc(Cl)ccc1Cl)N1CCCCC(c2ccc(C(F)(F)F)cc2)=N1	0.47%
CC(=O)Nc1ccc(C(=O)Nc2cccc(-c3cccc(-c4nc5ccccc5[nH]4)c3)c2)cn1	2.35%
COc1ccc(CNCc2ccc(-c3ccc(-c4nc5cc(C(F)(F)F)ccc5[nH]4)s3)cc2)cc1	3.27%
O=C(Nc1ccc(Cn2ncc(N3CCCNCC3)c(Cl)c2=O)cc1)Nc1cccc(SC(F)(F)F)c1	0.84%
Brc1cc(Br)c2c(c1)C(NCCCNc1nc3ncccc3[nH]1)CCN2 (stereo not given)	68%
OC(CNc1ccnc(Nc2cccc(CCN3CCOCC3)c2)n1)c1ccccc1 (stereo not given)	0.07%
Cc1noc(-c2cccs2)c1C(=O)NC(C)c1cccc2ccccc12 (stereo not given)	-0.34%
O=C(Nc1ccc(C(=O)Nc2cccc(C3=NCCN3)c2)cc1)Nc1ccc(C2=NCCN2)cc1	-1.17%
N#Cc1cccc(NC(=O)NC2CCN(CCCCCNC(=O)C3CC3c3ccc(Cl)c(Cl)c3)CC2)c1 (stereo not given)	0.56%
COc1ccc2c(c1)ncn2-c1cc(OCc2ccncc2Br)c(C(N)=O)s1	1.09%
Oc1ccc2ncnc(Nc3ccc(OCc4cccc(F)c4)c(Cl)c3)c2c1	-2.81%
COc1cc(OC)cc(C(=O)Nc2nc(-c3ccccn3)cs2)c1	7.32%
CCc1ccc(-n2c(NC(=O)c3ccccc3)nc3ccc(S(=O)(=O)NC(C)C(C)C)cc32)cc1 (stereo not given)	-1.74%
COc1ccc2nc3cc(Cl)ccc3c(NCCCCCCNc3c4ccc(Cl)cc4nc4ccc(OC)cc34)c2c1	10.3%
COc1ccccc1CCNc1nc(C)cc(N[C@@H](CC(C)C)C(=O)NCCc2ccccc2)n1	2.53%

Each compound was assayed against Hexose transporter 1 (Plasmodium falciparum) (UniProt O97467) (assay: ST_JUDE_LEISH: Cytotoxicity at 2uM final concentration against transgenic Leishmania Mexicana promastigotes LmPfHT that are glucose transport deficient and complemented with the Plasmodium falciparum hexose transporter. Activity is measured by DNA content using SYBR green in vitro).
Type: functional

Structure (SMILES)	inhibition
C[C@H]1CN(Cc2cccc(-c3cc(CNC(=O)c4cccc(C(=O)c5ccc(Cl)c(Cl)c5)c4)ccc3F)c2)CCN1	2.34%
CN(C)CCNc1ncnc2c1[nH]c1ccc(Br)cc12	4.67%
Cc1ccccc1C(=O)NC(NC(=S)Nc1ccc([N+](=O)[O-])cc1)C(Cl)(Cl)Cl (stereo not given)	-1.37%
CC(=O)Nc1cccc(C(=O)Nc2cccc(-c3ccc(-c4nc5cccc(C)c5[nH]4)s3)c2)c1	1.14%
CC(C)NCc1ccc(-c2cccc(-c3nc4cc(C(F)(F)F)ccc4[nH]3)c2)cc1	3.48%
Clc1ccc(-c2csc3ncnc(Cl)c23)cc1	0.54%
CCn1c(-c2nonc2N)nc2c(-c3cccc(NC(=O)Nc4ccc5c(c4)CCC5)c3)ncc(OCCCN)c21	3.19%
CCC[C@@H]([C@@H](CC1CCCCC1)C(=O)N[C@H](C(=O)Nc1nccs1)[C@@H](C)OCc1ccccc1)N(O)C=O	3.62%
COc1ccc(OC)c(Cc2cnc3nc(N)[nH]c(=O)c3c2C)c1	4.59%
Nc1ccc2nc(C=Cc3ccc(Cl)cc3)[nH]c2c1	3.93%
C(=Cc1nc2ccccc2s1)c1ccc2c(c1)OCCO2	0.45%
CCN(CCCN1CCCCC1)c1cc(C)nc(Nc2cc(Br)ccc2C)n1	-0.61%
O=C(NCCc1ccccc1F)c1ccc(N2CCN(c3ccncc3)CC2)cn1	9.09%
CS(=O)(=O)CCNCc1cccc(-c2cc3c(Nc4ccc5c(cnn5Cc5ccccc5)c4)ncnc3s2)c1	-0.73%
COc1ccccc1CCNc1nc(C)cc(N[C@@H](Cc2ccccc2)C(=O)NCCCOC(C)C)n1	3.2%
Fc1ccc(OC2CN(c3nccc(NCc4ccccc4Cl)n3)C2)cc1	2.84%
CCCNC[C@@H](O)[C@H](Cc1ccccc1)NC(=O)c1cc2c3c(c1)c(CC)cn3CCS(=O)(=O)N2C	0.74%
COc1ccc(CN(C)CCCc2ccc(NC(=O)Cc3ccc4nc(-c5ccccc5)ccc4c3)cc2)cc1OC	11.1%
Nc1nonc1-c1nc2c(-c3cccc(Cl)c3)nccc2n1CCCNC(=O)Cc1ccc(Cl)cc1	0.77%
O=C(Nc1cccc(-c2cccc(-c3nc4ccccc4[nH]3)c2)c1)c1ccncc1	4.7%

Structure (SMILES)	inhibition
O=S(=O)(c1cc2ccccc2s1)N(CCC(O)(C(F)(F)F)C(F)(F)F)Cc1cccc(O)c1	-1.09%
COc1ccc(-c2cccc(NC(=O)c3cccc(C#N)c3)c2)cc1CN(C)CCO	5.06%
Cc1cc(N2CCOCC2)nc2ccc(NC(=O)c3cccc([N+](=O)[O-])c3)cc12	4.5%
CCOc1cc2ncnc(Nc3ccc(OCc4ccccc4OC)c(OC)c3)c2cc1OCC	2.81%
Cc1ccc2[nH]c(-c3ccccc3Nc3ccnc4cc(-c5nccs5)ccc34)nc2c1	4.44%
O=S(=O)(c1cc(Cl)ccc1Cl)N1CCCCC(c2ccc(C(F)(F)F)cc2)=N1	2.66%
CC(=O)Nc1ccc(C(=O)Nc2cccc(-c3cccc(-c4nc5ccccc5[nH]4)c3)c2)cn1	-0.22%
COc1ccc(CNCc2ccc(-c3ccc(-c4nc5cc(C(F)(F)F)ccc5[nH]4)s3)cc2)cc1	1.92%
O=C(Nc1ccc(Cn2ncc(N3CCCNCC3)c(Cl)c2=O)cc1)Nc1cccc(SC(F)(F)F)c1	1.25%
Brc1cc(Br)c2c(c1)C(NCCCNc1nc3ncccc3[nH]1)CCN2 (stereo not given)	78.5%
OC(CNc1ccnc(Nc2cccc(CCN3CCOCC3)c2)n1)c1ccccc1 (stereo not given)	3.46%
Cc1noc(-c2cccs2)c1C(=O)NC(C)c1cccc2ccccc12 (stereo not given)	0.45%
O=C(Nc1ccc(C(=O)Nc2cccc(C3=NCCN3)c2)cc1)Nc1ccc(C2=NCCN2)cc1	0.34%
N#Cc1cccc(NC(=O)NC2CCN(CCCCCNC(=O)C3CC3c3ccc(Cl)c(Cl)c3)CC2)c1 (stereo not given)	0.42%
COc1ccc2c(c1)ncn2-c1cc(OCc2ccncc2Br)c(C(N)=O)s1	1.34%
Oc1ccc2ncnc(Nc3ccc(OCc4cccc(F)c4)c(Cl)c3)c2c1	-0.64%
COc1cc(OC)cc(C(=O)Nc2nc(-c3ccccn3)cs2)c1	14.4%
CCc1ccc(-n2c(NC(=O)c3ccccc3)nc3ccc(S(=O)(=O)NC(C)C(C)C)cc32)cc1 (stereo not given)	-1.8%
COc1ccc2nc3cc(Cl)ccc3c(NCCCCCCNc3c4ccc(Cl)cc4nc4ccc(OC)cc34)c2c1	11.2%
COc1ccccc1CCNc1nc(C)cc(N[C@@H](CC(C)C)C(=O)NCCc2ccccc2)n1	5.72%
